In PubChem BioAssay AID1159580 (chemical genetic matrix, 2015):
Several values for one entry are separate records, joined by “and”; a condition that tells them apart may be missing. Equal values may be shown once. Screen size: about 5,500 compounds; about 2,000 (36%) were called active. Inconclusive results (about 18%) are left out. Cut-off read from the data, not from the text of the source: active = normalized growth mostly below about 0.91 (no sharp cut-off); inconclusive = no clear call, values can overlap the other calls; inactive = mostly above about 0.92. The list shows a part of the results.

Experiment: chemical genetic growth profiling, strain panel (AID 1159580);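 note: tested at 20 µM; growth read once vehicle control cultures reached saturation at 30 °C; 1 = growth at the plate median or of vehicle wells; lower values mean less growth of the strain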
Settings: growth OD

Measured: normalized growth

CCCN(CCC)C(=O)C(CCC(=O)O)NC(=O)c1ccccc1 (stereo unspecified)
inactive: S. cerevisiae deletion strains, locus YJR075W, strain HOC1, hits give low values 0.988 | S. cerevisiae deletion strains, locus YKL009W, strain mrt4, hits give low values 1.02 | S. cerevisiae deletion strains, locus YKL068W, hits give low values 0.975 | S. cerevisiae deletion strains, locus YKL085W, strain MDH1 (second series), hits give low values 0.987 | S. cerevisiae deletion strains, locus YKL085W, strain MDH1, hits give low values 0.987 | S. cerevisiae deletion strains, locus YKL160W, strain elf1, hits give low values 1.01 | S. cerevisiae deletion strains, locus YKL190W, strain CNB1, hits give low values 0.988 | S. cerevisiae deletion strains, locus YKR001C, strain vps1, hits give low values 0.995 | S. cerevisiae deletion strains, locus YKR026C, strain gcn3, hits give low values 0.974 | S. cerevisiae deletion strains, locus YKR091W, strain srl3, hits give low values 0.985 | S. cerevisiae deletion strains, locus YLL001W, strain dnm1, hits give low values 0.973 | S. cerevisiae deletion strains, locus YLL026W, hits give low values 0.993 | S. cerevisiae deletion strains, locus YLL041C, strain sdh2, hits give low values 0.982 | S. cerevisiae deletion strains, locus YLR027C, strain aat2, hits give low values 0.982 | S. cerevisiae deletion strains, locus YLR039C, strain RIC1, hits give low values 0.987 | S. cerevisiae deletion strains, locus YLR058C, strain SHM2, hits give low values 0.997 | S. cerevisiae deletion strains, locus YLR102C, strain apc9, hits give low values 0.986 | S. cerevisiae deletion strains, locus YLR113W, strain HOG1, hits give low values 0.96 | S. cerevisiae deletion strains, locus YLR221C, strain rsa3, hits give low values 0.988 | S. cerevisiae deletion strains, locus YLR258W, strain gsy2, hits give low values 0.973 | S. cerevisiae deletion strains, locus YLR262C, strain YPT6 (second series), hits give low values 0.968 | S. cerevisiae deletion strains, locus YLR262C, strain YPT6, hits give low values 0.998 | S. cerevisiae deletion strains, locus YLR268W, strain sec22, hits give low values 0.955 | S. cerevisiae deletion strains, locus YLR320W, strain mms22, hits give low values 0.987 | S. cerevisiae deletion strains, locus YLR330W, strain CHS5, hits give low values 0.995 | S. cerevisiae deletion strains, locus YLR342W, strain FKS1 (second series), hits give low values 1.08 | S. cerevisiae deletion strains, locus YLR342W, strain FKS1, hits give low values 0.989 | S. cerevisiae deletion strains, locus YLR357W, strain rsc2, hits give low values 0.964 | S. cerevisiae deletion strains, locus YLR370C, strain arc18, hits give low values 0.984 | S. cerevisiae deletion strains, locus YLR371W, strain rom2, hits give low values 0.986 | S. cerevisiae deletion strains, locus YLR384C, strain iki3, hits give low values 0.982 | S. cerevisiae deletion strains, locus YLR418C, strain cdc73, hits give low values 1 | S. cerevisiae deletion strains, locus YML016C, strain PPZ1, hits give low values 1.01 | S. cerevisiae deletion strains, locus YML032C, strain rad52, hits give low values 0.982 | S. cerevisiae deletion strains, locus YML120C, strain ndi1, hits give low values 0.988 | S. cerevisiae deletion strains, locus YML124C, strain tub3, hits give low values 0.988 | S. cerevisiae deletion strains, locus YMR058W, strain fet3, hits give low values 0.983 | S. cerevisiae deletion strains, locus YMR078C, strain ctf18, hits give low values 0.985 | S. cerevisiae deletion strains, locus YMR125W, strain sto1, hits give low values 0.975 | S. cerevisiae deletion strains, locus YMR129W, hits give low values 1 | S. cerevisiae deletion strains, locus YMR205C, strain PFK2, hits give low values 0.992 | S. cerevisiae deletion strains, locus YMR223W, strain ubp8, hits give low values 1.02 | S. cerevisiae deletion strains, locus YMR231W, strain pep5, hits give low values 0.976 | S. cerevisiae deletion strains, locus YMR263W, strain SAP30, hits give low values 0.99 and 1.01 | S. cerevisiae deletion strains, locus YMR307W, strain GAS1, hits give low values 1.06 and 0.989 | S. cerevisiae deletion strains, locus YNL067W, strain RPL9B, hits give low values 0.982 | S. cerevisiae deletion strains, locus YNL071W, strain lat1, hits give low values 1 | S. cerevisiae deletion strains, locus YNL128W, strain TEP1, hits give low values 0.983 | S. cerevisiae deletion strains, locus YNL153C, strain GIM3, hits give low values 1 and 1.01 | S. cerevisiae deletion strains, locus YNL175C, strain NOP13, hits give low values 1.01 | S. cerevisiae deletion strains, locus YNL183C, strain NPR1, hits give low values 0.933 | S. cerevisiae deletion strains, locus YNL197C, strain WHI3, hits give low values 1.08 | S. cerevisiae deletion strains, locus YNL209W, strain ssb2, hits give low values 0.979 | S. cerevisiae deletion strains, locus YNL224C, strain SQS1, hits give low values 1 | S. cerevisiae deletion strains, locus YNL233W, strain BNI4, hits give low values 0.989 | S. cerevisiae deletion strains, locus YNL248C, strain rpa49, hits give low values 0.948 | S. cerevisiae deletion strains, locus YNL250W, strain rad50, hits give low values 0.982 | S. cerevisiae deletion strains, locus YNL271C, strain bni1, hits give low values 0.988 | S. cerevisiae deletion strains, locus YNL298W, strain CLA4, hits give low values 0.998 | S. cerevisiae deletion strains, locus YNL307C, strain MCK1, hits give low values 0.996 | S. cerevisiae deletion strains, locus YNL322C, strain KRE1 (second series), hits give low values 0.99 | S. cerevisiae deletion strains, locus YNL322C, strain KRE1, hits give low values 0.982 and 1.01 | S. cerevisiae deletion strains, locus YNR049C, strain mso1, hits give low values 0.968 | S. cerevisiae deletion strains, locus YNR052C, strain pop2, hits give low values 0.991 | S. cerevisiae deletion strains, locus YOL006C, strain TOP1, hits give low values 0.957 | S. cerevisiae deletion strains, locus YOL012C, strain htz1 1.01 | S. cerevisiae deletion strains, locus YOL147C, strain pex11, hits give low values 0.995 | S. cerevisiae deletion strains, locus YOR001W, strain rrp6, hits give low values 0.984 | S. cerevisiae deletion strains, locus YOR061W, strain CKA2, hits give low values 1.01 | S. cerevisiae deletion strains, locus YOR069W, strain VPS5, hits give low values 0.997 | S. cerevisiae deletion strains, locus YOR070C, strain gyp1, hits give low values 0.99 | S. cerevisiae deletion strains, locus YOR080W, strain dia2, hits give low values 0.969 | S. cerevisiae deletion strains, locus YOR083W, strain WHI5 (second series), hits give low values 1.01 | S. cerevisiae deletion strains, locus YOR083W, strain WHI5, hits give low values 0.98 | S. cerevisiae deletion strains, locus YOR106W, strain vam3, hits give low values 0.975 | S. cerevisiae deletion strains, locus YOR136W, strain idh2, hits give low values 0.989 | S. cerevisiae deletion strains, locus YOR144C, strain elg1, hits give low values 0.977 | S. cerevisiae deletion strains, locus YOR184W, strain ser1, hits give low values 0.993 | S. cerevisiae deletion strains, locus YOR231W, strain MKK1, hits give low values 0.978 | S. cerevisiae deletion strains, locus YOR265W, strain rbl2, hits give low values 0.987 | S. cerevisiae deletion strains, locus YOR270C, strain vph1, hits give low values 0.919 | S. cerevisiae deletion strains, locus YOR290C, strain snf2, hits give low values 0.988 | S. cerevisiae deletion strains, locus YOR316C, strain cot1, hits give low values 0.977 | S. cerevisiae deletion strains, locus YPL051W, strain arl3, hits give low values 0.987 | S. cerevisiae deletion strains, locus YPL055C, strain LGE1, hits give low values 0.99 and 1.01 | S. cerevisiae deletion strains, locus YPL078C, strain atp4, hits give low values 0.992 | S. cerevisiae deletion strains, locus YPL106C, strain sse1, hits give low values 0.955 | S. cerevisiae deletion strains, locus YPL240C, strain hsp82, hits give low values 0.986 | S. cerevisiae deletion strains, locus YPL241C, strain CIN2, hits give low values 1 | S. cerevisiae deletion strains, locus YPL256C, strain CLN2, hits give low values 0.965 | S. cerevisiae deletion strains, locus YPR119W, strain clb2, hits give low values 0.989 | S. cerevisiae deletion strains, locus YPR141C, strain kar3, hits give low values 0.984 | S. cerevisiae deletion strains, locus YPR163C, strain tif3, hits give low values 0.977 | S. cerevisiae deletion strains, locus YPR167C, strain met16, hits give low values 0.983 | S. cerevisiae deletion strains, strain wtn01, hits give low values 0.987 | S. cerevisiae strains, strain wild type, hits give low values 1
